# Hits are enriched below; roughly 8.8% of the tested compounds scored in any of these assays.
# HPGD block – inhibitors of human 15-hydroxyprostaglandin dehydrogenase (HPGD) | purified HPGD, NADH fluorescence kinetic, PGE2 substrate | Potency, µM, actives largely listed as inhibitors | 4.3% of 150,000 active | AID 894; active means well fitted inhibition curve with a large enough effect, not every such curve was filed as active; inconclusive means small, poorly fitted or top-dose-only effect, or another doubt; inactive means no such curve, though single readings can be large or run the other way
#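 NADH formation kinetics: reaction with 30 uM PGE2 and 1 mM NAD+ (final), 20 nM enzyme, Tris-HCl pH 8 with Tween 20, after 15 min compound preincubation at room temperature. Fluorescence change, last versus first of five reads.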
# LMNA splice mod – modulators of lamin A splicing; HeLa LMNA splicing GFP/RFP minigene ratio, 48 h; Potency, µM (top dose mostly 46.1 µM), actives largely listed as inhibitors; 0.01% of 200,000 active; AID 1487; active means well fitted inhibition curve with a large enough effect in the signal ratio, with a control signal flat, not every such curve was filed as active; inconclusive means small, poorly fitted or top-dose-only effect, or effect the other way, or a change in a side signal; the % refers to the signal ratio
#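 S3 HeLa stable clones carrying a lamin A-EGFP splicing minigene plus DsRed2 were seeded at 600 cells/well in Opti-MEM with 2% FBS, pin-dosed and incubated 48 h at 37°C. Acumen cytometry (488 nm) gave the GFP/RFP total-intensity ratio.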
# ALDH1A1 block – blocks purified human ALDH1A1 activity. Purified ALDH1A1, NADH fluorescence, propionaldehyde substrate. Potency, µM (highest dose often 75.3 µM), hits mostly inhibitors. 7.3% of 220,000 active. AID 1030; active means well fitted inhibition curve with a large enough effect, not every such curve was filed as active; inconclusive means small, poorly fitted or top-dose-only effect, or another doubt; inactive means no such curve, though single readings can be large or run the other way
# Target sequence (P00352 whole entry, looked up): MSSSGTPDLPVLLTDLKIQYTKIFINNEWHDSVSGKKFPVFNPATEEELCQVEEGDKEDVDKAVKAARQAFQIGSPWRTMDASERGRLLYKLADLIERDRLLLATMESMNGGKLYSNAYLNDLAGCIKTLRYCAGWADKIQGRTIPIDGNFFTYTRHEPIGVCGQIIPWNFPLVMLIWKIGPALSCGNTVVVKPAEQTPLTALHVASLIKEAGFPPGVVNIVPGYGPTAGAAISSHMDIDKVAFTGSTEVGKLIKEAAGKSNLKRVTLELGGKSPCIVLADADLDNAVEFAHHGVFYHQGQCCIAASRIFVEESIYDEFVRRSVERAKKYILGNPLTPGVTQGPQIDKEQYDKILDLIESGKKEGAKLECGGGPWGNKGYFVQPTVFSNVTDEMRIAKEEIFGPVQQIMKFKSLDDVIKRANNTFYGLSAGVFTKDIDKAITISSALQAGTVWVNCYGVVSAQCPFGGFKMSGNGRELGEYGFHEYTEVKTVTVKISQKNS
# HTT ATP protect – cytoprotection in Huntington HTT-Q103 PC12 cell model; AID 1471; 0.14% of 230,000 active; Potency, µM (series often up to 56.4 µM), usual class: activators; PC12 HTT-Q103 induced, cytoprotection, ATP luminescence, 40 h; further: nearly all actives have a fitted effect of over 45% in size
#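 PC12 cells stably carrying ecdysone-inducible Htt exon 1 (Q103)–GFP were induced with 100 nM tebufenozide (final) alongside library compounds in a dose series. Cytoprotection was scored as retained ATP by ATPlite luminescence.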
# HTT aggregate – mutant huntingtin aggregation inhibition; PC12 HttQ103-GFP aggregates, Acumen cytometry, 40 h; Potency, µM (titrated, usually from 46.1 µM), most hits filed as inhibitors; 1.1% of 220,000 active; further: nearly all actives have a fitted effect of over 60% in size
#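 Aggregate formation scored by laser-scanning cytometer (488 excitation, 500–530 emission) in lysed PC12 cells expressing Q103-GFP after 100 nM tebufenozide induction; library tested in dose series, with ATPLite reagent added in the multiplex.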
# Numbers stand for hits; 0 = inactive; ? = inconclusive; - = no result shown; [ ] = another dose, or the depositor's remark. Unless noted, the call rests on the fitted dose curve; in most records, active means well fitted curve in the direction sought with a large enough effect; inconclusive means small, poorly fitted or top-dose-only effect, or another doubt; inactive means no such curve, though single readings can be large; an effect the other way counts as inactive or inconclusive.
SMILES,HPGD block,LMNA splice mod,ALDH1A1 block,HTT ATP protect,HTT aggregate
O=C(Nc1ccc2c(c1)ncn2-c1ccccc1)c1ccco1,32µM,0,?,0[10 µM],0
COc1ccc(CCNc2nc(SCc3ccccc3F)nc3ccccc23)cc1OC,-,0,-,-,-
O=C(NCc1ccccc1)c1ccc(CS(=O)(=O)Cc2ccccc2F)o1,-,-,13µM,0,0
Cc1ccc(NC(=O)Cn2c(=O)oc3cc(S(=O)(=O)N4CCC(C)CC4)ccc32)cc1C,0,0,?,0,?
Nc1ccccc1C(=O)C[C@@H](N)C(=O)O,-,-,0,?,-
O=C(Nc1ccccc1C(F)(F)F)c1ncn[nH]1,-,-,-,0[10 µM],0[9.22 µM]
COc1ccc(C(=O)Oc2cc(N)n(S(=O)(=O)c3ccccc3)n2)cc1,-,-,0,0.71µM,?
COc1ccc2c(c1)c1nnc(SCC(=O)N3C(C)CCCC3C)nc1n2C (configuration not stated),11.2µM,0,?,0[10 µM],0
COc1ccc(C(=O)OCCN2CCCCC2)cc1,-,0,0,0,0
COc1ccc(C(=O)NCCSCc2ccc(C)cc2)cc1,0,0[0.0737 µM],2.2µM,0,0
C[C@@H](C(=O)NCC1CC1)[C@@H]1C[C@@]1(C)[C@@H](NC(=O)OCc1ccccc1)c1ccccc1,0,0,0,0,0
CCn1c(SCC(=O)Nc2cccc(C)c2)nc2c(c1=O)SC(C)C2 (configuration not stated),0,0,20µM,0,0
CS(=O)(=O)N(CC(=O)O)Cc1ccccc1,0,-,0[13.5 µM],0[10 µM],-
O=c1oc(Nc2cccc(Cl)c2)nc2ccccc12,-,0,0,0[1.9 µM],0[9.22 µM]
O=C(Nc1ccccc1)C1=C[C@H](c2ccc3c(c2)OCO3)C[C@H](OCCCCO)O1,-,-,0,0[10 µM],0[9.22 µM]
S=C(c1ccc2c(c1)OCO2)N1CCCCC1,0,0,0,0,0
Cc1cc(-n2c(C)cc(C(=O)CSc3ncnc4ccccc34)c2C)no1,0,?,0,0,1.8µM
O=c1cnc2cnc(Nc3ccccc3)nc2n1CCc1ccccc1,-,?,?,0,-
CCN1C(=O)CC(N2CCN(c3ccc(Cl)cc3)CC2)C1=O (configuration not stated),0,?,0,0,0
CCOCCOC(=O)c1[nH]c2c(c1C)C(=O)CC(c1cccs1)C2 (configuration not stated),-,0[9.22 µM],0,0,0
O=C(CCN1CCCC1)c1cccs1,-,-,-,0[10 µM],0[9.22 µM]
CN(C)NC1=CC(=[N+]2CCCC2)CC(C)(C)C1,-,-,0,0,0
C=C1CC[C@@H](O)C/C1=C/C=C1\CCC[C@]2(C)[C@@H]1CC[C@H]2[C@@H](C)CCCC(C)C,-,-,-,0,-
CN(CC(=O)NCc1ccccc1)S(=O)(=O)c1cnc[nH]1,0,0,0,-,0.631µM
CC(C)CN1CCCC2(CCN(C(=O)c3cccc(F)c3)CC2)C1,0,-,?,?,-
SMILES,HPGD block,LMNA splice mod,ALDH1A1 block,HTT ATP protect,HTT aggregate
O=C(c1ccccc1)c1coc2c1C(=O)c1ccccc1C2=O,-,?,20µM,-,?
COC(=O)c1sc(NC(=O)Cc2cccs2)nc1C,0,0,13µM,0[10 µM],0
COc1cc(NC(=O)Cn2nnc(-c3ccc(C(F)(F)F)cc3)n2)c(C(=O)O)cc1OC,-,0,-,-,-
Cc1cc2nc(-c3ccco3)cc(C(F)(F)F)n2n1,0,0,14µM,0[10 µM],0
Nc1cc(-c2ccncc2)c[nH]c1=O,?,?,11µM,0,?
O=C(CN(c1ccc(Cl)cc1)S(=O)(=O)c1ccc(Cl)c([N+](=O)[O-])c1)NCCc1ccccc1,-,-,25µM,0,0
C=CCn1c(COc2ccccc2F)nnc1SCC(=O)NC(=O)NCc1ccco1,0,0,?,0,0
CCOC(=O)c1ccc(NC(=O)CN2C(=O)CSCC2=O)cc1,0,0,?,0[10 µM],0
O=C(CCN1CCC(c2ccccc2)C1)c1cccs1 (configuration not stated),0,?,0.126µM,0,0
COc1cc(NC(=S)NC(=O)c2ccccc2C)ccc1NC(=O)c1cccs1,?,?,25µM,0[10 µM],0
Cc1ccc(S(=O)(=O)N2CCN(C(=O)/C=C/c3ccco3)CC2)cc1,0,0,22.4µM,0[10 µM],0
O=C(O)c1ccc(/C=C2\SC(=Nc3ccccc3)N(c3ccccc3)C2=O)cc1,-,-,16µM,13µM,0
CCOc1cc(/C=C2\SC(=Nc3ccccc3)N(c3ccccc3)C2=O)ccc1OCC(=O)O,0,?,?,-,0
CCOC(=O)/C(C#N)=C/c1cc2ccc(C)cc2nc1Cl,?,?,?,0[10 µM],0
CCOc1ccc(NC(=O)C(c2ccccn2)N(C(=O)CCl)c2ccc(F)cc2)cc1 (configuration not stated),0,0,11µM,0[10 µM],0
CCn1c(=O)c([N+](=O)[O-])c(NCC(O)c2ccccc2)c2ccccc21 (configuration not stated),15.8µM,?,?,-,0
COc1ccccc1CCNCc1ccc(OC)c(OCc2ccccc2)c1,0,?,0,0[10 µM],?
COc1ccc(-c2c(C)nn(-c3ccccc3)c2N)cc1,20µM,0,0,0,0[1.84 µM]
CN(C)c1ccc(CNC(=O)CCn2c(=O)c3cccn3c3ccc(F)cc32)cc1,-,0,-,-,-
Cc1ccc2c(c1)C=CC(C)(C)S2=O (configuration not stated),0,0,0,0[10 µM],0
CCc1cc(C(=O)NNC(=S)NC(C)c2ccccc2)cs1 (configuration not stated),0,?,0,0,18µM
COC(=O)c1ccc(CSc2nc3c([nH]c4ccccc43)c(=O)n2-c2cccc(OC)c2)o1,-,0,-,-,-
C/C(CC(=O)Nc1ccc(OCc2ccccc2)cc1)=N\NC(=O)C(=O)Nc1ccc(C)c(Cl)c1,0,0,14µM,0,0
COc1ccc(NC(=S)NCCc2ccc(S(N)(=O)=O)cc2)c(OC)c1,-,-,22.4µM,-,0
N#Cc1ccc(NC(=S)NC(=O)CCc2ccc(S(=O)(=O)N3CCOCC3)cc2)cc1,-,-,15.8µM,-,0
SMILES,HPGD block,LMNA splice mod,ALDH1A1 block,HTT ATP protect,HTT aggregate
COc1ccc(C2=CC(c3cccc(C)c3)n3nnnc3N2)cc1 (configuration not stated),-,0,-,-,-
COc1ccc(C(=O)NCc2nnc(SCC(=O)Nc3cccc(F)c3)o2)cc1,-,-,9.5µM,0,0
COc1ccc(C)cc1Nc1cc(C)nc2ncnn12,5µM,0,0,0,0
COc1ccc(C(C)=O)cc1COC(=O)c1cc(C)nc2ccccc12,-,?,8.91µM,0,0
O=C(Nc1ccc(Br)cc1)c1cc(Br)c(Br)s1,-,-,-,0,0
COc1cc(CCC(=O)NCc2ccc3c(c2)CCN3C(=O)c2ccc(F)cc2)cc(OC)c1OC,-,0,-,-,-
CCN(CC)S(=O)(=O)c1ccc(N2CCOCC2)c(NC(=O)CCOc2ccccc2)c1,-,-,-,0[10 µM],0[9.22 µM]
O=C(Nc1cccc(S(=O)(=O)Nc2ccccc2F)c1)c1ccc2ccccc2n1,-,0,3.2µM,0[10 µM],0
Cc1cc(C)nc(N(C#N)CC(=O)c2ccccc2)n1,0,0,28µM,0,?

# Source: PubChem BioAssay
